Compounds with a hit are over-represented: about 13% of the library has one in this group of screens.
USP10 block – inhibitors of human USP10 deubiquitinase; 1.1% of 47,000 active; AID 1645856, 2021; Ubiquitin carboxyl-terminal hydrolase 10 (Homo sapiens), Q14694; purified USP10, Ub-rhodamine fluorescence, 60 min; inhibition, % at 20 µM
USP17 inh – inhibitors of human USP17 deubiquitinase | purified USP17, Ub-rhodamine cleavage fluorescence, 3 h | inhibition, % at 50 µM | 6.5% of 47,000 active | AID 1645855, 2021
USP30 block – inhibitors of human USP30 deubiquitinase | 5.3% of 47,000 active | Ubiquitin carboxyl-terminal hydrolase 30 (Homo sapiens), Q70CQ3 | purified USP30, Ub-rhodamine cleavage fluorescence | inhibition, % at 25 µM
Target sequence (Q70CQ3 whole entry, looked up): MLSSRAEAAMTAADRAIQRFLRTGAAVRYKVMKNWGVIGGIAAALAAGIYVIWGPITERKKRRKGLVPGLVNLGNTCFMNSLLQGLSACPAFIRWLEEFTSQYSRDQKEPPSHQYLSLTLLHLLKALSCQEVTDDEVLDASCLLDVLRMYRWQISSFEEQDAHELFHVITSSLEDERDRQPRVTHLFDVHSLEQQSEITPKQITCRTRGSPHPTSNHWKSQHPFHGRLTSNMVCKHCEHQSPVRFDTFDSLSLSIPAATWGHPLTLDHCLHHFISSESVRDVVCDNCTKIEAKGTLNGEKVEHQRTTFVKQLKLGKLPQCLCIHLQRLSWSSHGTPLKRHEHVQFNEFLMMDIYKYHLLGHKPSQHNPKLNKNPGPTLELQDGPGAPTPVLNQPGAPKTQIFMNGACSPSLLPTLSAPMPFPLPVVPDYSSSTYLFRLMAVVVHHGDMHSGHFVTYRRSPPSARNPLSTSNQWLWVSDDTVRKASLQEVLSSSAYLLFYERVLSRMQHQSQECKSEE
USP8 block – inhibitors of human USP8 deubiquitinase | purified USP8, Ub-rhodamine cleavage fluorescence, 30 min | 4.2% of 47,000 active | inhibition, % at 20 µM
USP28 block – inhibitors of human USP28 deubiquitinase; Ubiquitin carboxyl-terminal hydrolase 28 (Homo sapiens), Q96RU2; purified USP28, Ub-rhodamine cleavage fluorescence, 30 min; inhibition, % at 25 µM; 3% of 47,000 active
The depositor's hits bear a star. Cut-off read from the data, not from the text of the source: active = inhibition above about 30%; inactive = the rest.

Results for COC(=O)c1cc2c(ccn2C)n1CC(=O)N1CCCC1 ?
USP10 block: -4; USP17 inh: -166; USP30 block: inactive; USP8 block: -19; USP28 block: -250

Results for Cc1ccc(NC(=O)Nc2ccc(C)n(CC(=O)Nc3ccc(C)c(C)c3)c2=O)cc1 ?
USP10 block: 66*; USP17 inh: 1; USP30 block: 7; USP8 block: 93*; USP28 block: 7

How did COc1ccccc1Nc1cc(C(=O)NCCCN2CCN(c3cccc(Cl)c3)CC2)c2ccccc2n1 do in these assays?
USP10 block: -6; USP17 inh: 0; USP30 block: -9; USP8 block: 9; USP28 block: 0

Results for Cc1nn(-c2nc3ccccc3o2)c2c1C(c1cccc([N+](=O)[O-])c1)CC(=O)N2 (stereo unspecified) ?
USP10 block: 24; USP17 inh: 13; USP30 block: 28; USP8 block: 5; USP28 block: 4

Results for O=C(Cc1nc(-c2ccccc2)n[nH]1)Nc1cccc(F)c1 ?
USP10 block: 10; USP17 inh: 12; USP30 block: 30*; USP8 block: 2; USP28 block: 21

How did CCN1C(=O)CC[C@]2(CNC(=O)c3ccc4c(c3)OCO4)CCC[C@@H]12 do in these assays?
USP10 block: 0; USP17 inh: 8; USP30 block: 28; USP8 block: 20; USP28 block: 7

Results for COc1ccc(N2C(=O)c3cc4ccccc4n3CC2(C)C(=O)NC2CCCC2)cc1 (stereo unspecified) ?
USP10 block: 11; USP17 inh: 15; USP30 block: 15; USP8 block: 31*; USP28 block: 10

What do the screens show for `Fc1ccc(CNc2cc(-n3ccnc3)ncn2)c(F)c1`?
USP10 block: -4; USP17 inh: -58; USP30 block: -173; USP8 block: -103; USP28 block: -12

How did CNC(=O)N1CCC(n2c(C)nc(C(=O)Nc3ccc(C)cc3)c2C)CC1 do in these assays?
USP10 block: 0; USP17 inh: -10; USP30 block: -1; USP8 block: -20; USP28 block: -6

Results for O=C(Nc1ccc(F)cc1)c1ccc(N2CCCCS2(=O)=O)cc1Cl ?
USP10 block: 1; USP17 inh: 18; USP30 block: -1; USP8 block: 0; USP28 block: 19

What do the screens show for `COc1ccc(NC(=O)Cn2cnc3c2c(=O)n(C)c(=O)n3C)cc1`?
USP10 block: -2; USP17 inh: 2; USP30 block: 3; USP8 block: 8; USP28 block: -3

How did COc1ccc(C2=Nc3ccccc3SC(c3ccccc3)C2)cc1 (stereo unspecified) do in these assays?
USP10 block: 6; USP17 inh: 19; USP30 block: 9; USP8 block: 41*; USP28 block: 15

How did COc1ccc(C2CC(=O)N(CC(=O)Nc3ccc(NC(C)=O)cc3)c3ccccc3S2)cc1OC (stereo unspecified) do in these assays?
USP10 block: 0; USP17 inh: 37*; USP8 block: 4

What do the screens show for `COc1ccc(CNc2c(S(=O)(=O)c3ccccc3)cnc3ccccc23)cc1`?
USP10 block: 8; USP17 inh: 11; USP30 block: 35*; USP8 block: 9; USP28 block: 6

What do the screens show for `COCCCN1CCS(=O)(=O)c2c(Cl)c(F)nc(Oc3ccc(C#N)cc3)c21`?
USP10 block: 10; USP17 inh: 80*; USP30 block: -16; USP8 block: 91*; USP28 block: 20

Results for N#Cc1cc([N+](=O)[O-])ccc1N1CCN(c2ccc(O)cc2)CC1 ?
USP10 block: 11; USP17 inh: 32*; USP30 block: 35*; USP8 block: -39; USP28 block: 24

What do the screens show for `Cc1cc(C)nc(SCC(=O)N(Cc2ccco2)C2(C(=O)Nc3c(C)cccc3C)CCCCC2)n1`?
USP10 block: 16; USP17 inh: 58*; USP30 block: 40*; USP8 block: 30; USP28 block: 27

Results for CC(C)c1cc(C(=O)N2CCOC(CCc3cc(=O)[nH]cn3)C2)on1 (stereo unspecified) ?
USP10 block: 2; USP17 inh: 16; USP30 block: 40*; USP8 block: 6; USP28 block: 18

How did O=C(NCc1ccc(Cl)cc1)C1CCN(c2cncnc2N2CCCC2)CC1 do in these assays?
USP10 block: -8; USP17 inh: -31; USP30 block: -49; USP8 block: -21; USP28 block: 2

Results for CC(C)N(Cc1cc(=O)[nH]c2ccccc12)C(=O)c1ccccc1 ?
USP10 block: 0; USP17 inh: -3; USP30 block: -10; USP8 block: 0; USP28 block: -7

Results for O=C(COC(=O)C1CCCN1C(=O)C12CC3CC(CC(C3)C1)C2)c1ccc(Cl)cc1 (stereo unspecified) ?
USP10 block: 13; USP17 inh: 8; USP30 block: 51*; USP8 block: 0; USP28 block: 7

Results for Cc1ccc(Cn2c(=O)c3ccccc3n3c(CCC(=O)N4CCOCC4)nnc23)cc1 ?
USP10 block: 0; USP17 inh: -5; USP30 block: 14; USP8 block: 2; USP28 block: -1

Results for Cc1nc(C2CCCN2C(=O)c2cc3c([nH]c2=O)CCCCC3)no1 (stereo unspecified) ?
USP10 block: 0; USP17 inh: -1; USP30 block: 13; USP8 block: 11; USP28 block: 5

Results for COc1cccc(CC2(Cc3cccc(OC)c3)C(=O)N(Cc3ccccn3)C(=O)c3ccccc32)c1 ?
USP10 block: 2; USP17 inh: 21; USP30 block: 36*; USP8 block: 27; USP28 block: 8

How did Cc1ccc(OC(C)C(=O)Nc2ccc3nsnc3c2)cc1C (stereo unspecified) do in these assays?
USP10 block: 0; USP17 inh: 4; USP30 block: -19; USP8 block: 45*; USP28 block: -64

What do the screens show for `CC1(CNC(=O)Cn2cc(NC(=O)Cc3ccccc3F)cn2)CCCO1` (stereo unspecified)?
USP10 block: 1; USP17 inh: 4; USP30 block: 1; USP8 block: -10; USP28 block: 0

What do the screens show for `COc1cc(C(=O)Nc2cccc(CCc3nc4ccc(C)cc4[nH]3)c2)cc(OC)c1OC`?
USP10 block: -5; USP17 inh: -22; USP30 block: -20; USP8 block: -31; USP28 block: -12

Results for Cc1nc(C(=O)Nc2cccc(Cl)c2Cl)nn1-c1cc(Cl)cc(Cl)c1 ?
USP10 block: 3; USP17 inh: 71*; USP30 block: 24; USP8 block: 2; USP28 block: 10

Results for Cc1cc(NC(=O)c2cc(=O)c3ccccc3o2)n(-c2ccccc2C)n1 ?
USP10 block: 1; USP17 inh: -5; USP30 block: 1; USP8 block: -14; USP28 block: -5

How did O=c1c2sccc2n2c(=O)[nH]nc2n1Cc1ccccc1 do in these assays?
USP10 block: 3; USP17 inh: 6; USP30 block: 24; USP8 block: 20; USP28 block: 24

Assay outcomes from PubChem.
